Sampled rows, rich in hits. Any-hit rate of the full collection: about 0.52%.
S aureus helic – S. aureus DNA helicase inhibition; purified S. aureus helicase, fluorescence unwinding assay; inhibition, % (test concentration not listed); 120,000 tested, 0.05% active; AID 485395; in the data active = inhibition above about 25%, passing the limit was not always enough;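 also: 0% = mean of negative control wells and 100% = mean of positive control wells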
Sa growth inh – S. aureus growth inhibition. AID 720641. S. aureus RN4220 growth, OD600, 20 h, 42 °C; active compounds read low. relative growth, % (no concentration beside the values). 170,000 tested, 0.53% active;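 active = relative growth at most 50% at the other temperature and 20+ points below 30 °C, or under 10% at both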
An asterisk follows results filed as active; . = not tested or not shown; ! = a repeat was not active.

SMILES	S aureus helic	Sa growth inh
CCOC(=O)CSc1nnc(Cc2ccc(OC)c(OC)c2)o1	14	108
CS(=O)(=O)C1=NN2C(=N)/C(=C\c3ccc(-c4ccc(Cl)cc4)o3)C(=O)N=C2S1	-15	42
O=C1c2ccccc2-c2nc3ccccc3nc21	42	5.6*
CC1CCc2cc(F)cc3c(=O)c(C(=O)O)cn1c23 (stereo not given)	.	30
CCOc1ccccc1OC(=O)NN	16	74
c1cncc(-c2nc(Nc3ccc4c(c3)OCO4)c3ccccc3n2)c1	1	46
Clc1ccc(OCCN2CCCCC2)cc1	-8	81
O=C(Nc1nc(-c2ccccc2)cs1)C1=COCCO1	-9	.
COC(=O)C(N)C(C)C (stereo not given)	-8	80
Clc1ccc(NCC2CCCCC2)nn1	7	89
Nc1nnc(SCc2nnc(-c3cccs3)o2)s1	-11	74
CCc1cccc(N2C(=O)C(Cc3ccccc3)N=C2N(Cc2ccco2)C2CCCC2)c1 (stereo not given)	2	87
CCn1c2ccccc2c2cc(N3C(=O)C=CC3=O)ccc21	.	3.8*
Cc1ccc(CN2CCC(CNS(=O)(=O)c3ccc4c(c3)CCCC(=O)N4)C2)cc1 (stereo not given)	10	103
COc1ccc(/C=N/n2ncc3ccccc32)cc1	14	27*
CCN(CC)CC(O)COc1ccc(OC)cc1 (stereo not given)	0	.
CC(=O)Oc1ccc(C)cc1NC(=O)CC1SC(=Nc2ccc(F)cc2)N(C)C1=O (stereo not given)	14	95
N#Cc1ccc(C(=O)CN2C(=O)S/C(=C\c3ccccc3)C2=O)cc1	-6	96
CCSc1nsc(NC(=O)Nc2cccc(F)c2)n1	-6	-0.7*
O=C1C=CC(=O)N1CC1CCCO1 (stereo not given)	-3	103
N#Cc1cc(-c2ccc(Cl)cc2)no1	7	103
COC(=O)C(Cc1ccccc1)NC(=O)c1ccc(C#N)cc1 (stereo not given)	6	82
CCC(=O)NCc1ccc2c3c(cccc13)C(=O)N2	-5	79
CSc1c(-c2ccc(Cl)cc2)[nH]c2ccccc12	.	21*
CCCCc1oc2ccccc2c1C(=O)c1ccc(O)cc1	4	32
SMILES	S aureus helic	Sa growth inh
CCOc1ccc2ccccc2c1C=C1C(=O)N(C)C(=S)N(C)C1=O	12	89
CC(=O)N1CCN(S(=O)(=O)c2cccc(C(=O)OCc3cc(Cl)cc4c3OCOC4)c2)CC1	3	123
CC(OC(=O)Cc1ccc(F)cc1)C(=O)Nc1ccc(S(N)(=O)=O)cc1 (stereo not given)	5	93
O=C(Nc1ncnc2sccc12)C1CCCCC1	8	4.5*
CCN(CC)CC(O)COc1ccc(C(C)(C)CC)cc1C(C)(C)CC (stereo not given)	-3	-0.7*
CCOC(=O)c1cc(-c2ccc(S(=O)(=O)N(C)CCCc3ccco3)s2)on1	17	80
O=C(NCc1cccnc1)/C(=C\c1ccc(Br)cc1)S(=O)(=O)c1ccccc1	10	-1.3*
CN1CCN(c2ccc(Nc3ccnc4cc(Cl)ccc34)cc2Cl)CC1	6	98
O=C(O)Cc1coc2cc(O)ccc12	22	92
Cc1c(OC(=O)c2ccco2)ccc2c1CCCC2	16	85
O=C1c2ccccc2C(=O)c2c1oc1c3c(ccc21)OCN(C1CCS(=O)(=O)C1)C3 (stereo not given)	27	7.6*
CCOC(=O)c1cn2c3c(c(F)c(F)cc3c1=O)OCC2C (stereo not given)	-14	101
CNc1nn2nnnc2c2ccccc12	6	103
CCN(CC)S(=O)(=O)c1cc(C(=O)Oc2ccc3c(c2)OCO3)ccc1C	13	44*
O=C(Cc1ccc(F)cc1)N1CCC(c2nc3c(nnn3Cc3ccc(F)cc3)c(=O)[nH]2)CC1	.	57
CC1(C(=O)Nc2ccc(NC(=O)C3(C)CCCC3)cc2)CCCC1	-28	103
CN(Cc1ccc(C(F)(F)F)cc1)c1ccc(S(=O)(=O)N2CCCC2)cn1	6	112
Cc1[nH]nc(-c2ccc(O)cc2O)c1Oc1ccc(C(C)C)cc1	-15	29*
Cn1c(C2CC(=O)N(c3cccc4ccccc34)C2)nc2ccccc21 (stereo not given)	6	0.4*
COc1ccc(-n2nnnc2SCSc2nnnn2-c2ccc(OC)cc2)cc1	8	117
O=C(NCCN1CCOCC1)Nc1c[nH]c2ccccc12	13	3.2*
CC(NC(=O)Cc1ccccc1)C(c1ccccc1)N1CCOCC1 (stereo not given)	5	100
O=C1CCN(C(=O)c2cccc(CN3C(=O)c4ccccc4C3=O)c2)CC1	4	101
COc1cccc(NC(=O)CSc2nccn2-c2ccccc2)c1	10	.
N=C1S/C(=C\c2ccc(F)cc2)C(=O)N1c1nccs1	18	5.1*
SMILES	S aureus helic	Sa growth inh
C=CCN(CC=C)S(=O)(=O)c1ccc(C(=O)Nc2nnc(-c3cc(C)ccc3C)o2)cc1	2	1.7*
CC(C)(C)OC(=O)N1CCC(c2nc3c(nnn3Cc3ccccc3Cl)c(=O)[nH]2)CC1	0	0.3*
COc1cc(OC)cc(-c2nnc(SCCOc3cc(C)ccc3C)o2)c1	-10	83
S=c1[nH]c(-c2ccccc2)cs1	-7	16*
CC(C)c1nnc(NC(=O)c2nc(S(=O)(=O)Cc3ccccc3)ncc2Cl)s1	.	7.3*
Cc1onc(-c2c(Cl)cccc2Cl)c1NC(=O)N1CCOCC1	-6	105
CCCc1cc2c(cc1NC(=O)c1ccccc1SC)OCO2	6	108
CCn1cc(C(=O)O)c(=O)c2cc(F)c(N3CCN(C(=O)c4ccccc4F)CC3)cc21	14	51
N#C/C(=C\c1ccc(F)cc1)c1c[nH]c2ccccc12	.	42*
N#CC1=C(CBr)NC(CBr)=C(C#N)C12CCCCC2	48*	131
COCc1nnc(NC(=O)c2ccc(S(=O)(=O)N(C)C3CCCCC3)cc2)o1	-3	8.5*
Cc1nc(C(F)(F)F)ccc1NC(=O)/C=C/C(=O)O	.	107
CN(C)c1ccc(-c2nc3cnccn3c2Nc2ccccc2)cc1	-39	73
N#C/C(=C\c1ccc(F)cc1)c1csc2ccccc12	.	107
c1ccc2c(OCCCCCn3ccnc3)cccc2c1	3	-0.5*
CC1c2cccc(O)c2CC2=C(O)C3(O)C(O)=C(C(N)=O)C(=O)C(N(C)C)C3C(O)C21 (stereo not given)	11	11
Oc1nc2c(Cl)c(Cl)c(Cl)cc2o1	30	-1.2*
Cc1ccc(-c2[nH]c3ccccc3c2SCCN)cc1	-17	.
COc1ccc(N2CC(NC(=O)NCCn3c(C)cc4ccccc43)CC2=O)cc1OC (stereo not given)	5	107
Cc1ccc2c(c1)N(CCO)/C(=C/c1sc3ccccc3[n+]1C)S2	19	-1.4*
CS(=O)(=O)c1ncc(Cl)c(C(=O)NCc2ccccc2)n1	-5	23
Cc1cc(-n2c(C)cc(CNCC3(N4CCOCC4)CCCCC3)c2C)no1	17	85
CCSC1=C(C#N)C2(CCCCC2)C(C#N)=C(N)N1	10	108
Cc1cc2nc3c(=O)[nH]c(=O)[nH]c3nc2cc1N=Cc1c(O)n(Cc2ccccc2)c(=O)[nH]c1=O	-60	101
Cc1ccc(CO/N=C/c2cccs2)cc1	-21	118

Assay outcomes: PubChem, ICCB-Longwood Screening Facility, Harvard Medical School
